Assay results published in PubChem BioAssay (Tox21).
Records with an inconclusive call do not appear. Activity calls are given as the source filed them. Unless noted, calls follow the shape of the dose curve; as a rule, active = well fitted cell-killing curve with a large enough effect in the repeat runs; inconclusive = weak or mixed curves, or effect the other way; inactive = no such curve, though single readings can be large or run the other way.

target: Vitamin D3 receptor (Homo sapiens) (UniProt P11473); assay: qHTS assay to identify small molecule antagonists of the vitamin D receptor (VDR) signaling pathway (AID 743223; active = well fitted inhibition curve with a large enough effect in the signal ratio in the repeat runs, not every such curve was filed as active; the % refers to the signal ratio); conditions: VDR-UAS-bla HEK293T, beta-lactamase FRET ratio, 16 h; series mostly up to 61 µM
Sequence (P11473 whole entry, looked up): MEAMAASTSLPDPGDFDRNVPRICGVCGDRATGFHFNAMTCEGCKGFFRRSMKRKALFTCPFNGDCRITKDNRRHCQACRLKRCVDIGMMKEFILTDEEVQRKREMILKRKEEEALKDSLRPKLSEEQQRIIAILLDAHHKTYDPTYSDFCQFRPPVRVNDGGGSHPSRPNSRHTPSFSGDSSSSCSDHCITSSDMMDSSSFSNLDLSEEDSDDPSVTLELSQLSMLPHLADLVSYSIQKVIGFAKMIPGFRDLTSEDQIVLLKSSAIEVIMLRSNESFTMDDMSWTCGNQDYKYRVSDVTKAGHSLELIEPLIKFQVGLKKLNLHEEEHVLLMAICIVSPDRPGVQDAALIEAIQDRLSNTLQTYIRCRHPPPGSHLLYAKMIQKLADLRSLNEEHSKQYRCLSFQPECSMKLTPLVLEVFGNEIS
In short: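 Agonist 1alpha,25-dihydroxyvitamin D3 (3 nM in well) was added with each compound to VDR-bla cells preincubated 4 h. Cells stood 16 h at 37C, then FRET substrate 2 h at room temperature; fluorescence intensity recorded.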

Row | Compound | outcome
1 | CC(C)=CCl | inactive
2 | C=CC[N+](C)(C)CC=C | inactive
3 | COc1ccc([N+](=O)[O-])cc1N | inactive
4 | NCCCCCCN | inactive
5 | NCCNCCN | inactive
6 | CCCCCC(=O)O | inactive
7 | CC(C)(C)c1cc(Cc2cc(C(C)(C)C)c(O)c(C(C)(C)C)c2)cc(C(C)(C)C)c1O | inactive
8 | COC(=O)CCCC(=O)OC | inactive
9 | CN(C)c1ccc(Cc2ccc(N(C)C)cc2)cc1 | inactive
10 | CC(C)OP(=O)(CP(=O)(OC(C)C)OC(C)C)OC(C)C | inactive
11 | COC(=O)c1cccnc1 | inactive
12 | Cc1ccc(S(=O)(=O)N=C=O)cc1 | inactive
13 | CC(CCl)OP(=O)(OC(C)CCl)OC(C)CCl (stereo unspecified) | inactive
14 | CC(C)CCCCCCCOC(=O)CCCCC(=O)OCCCCCCCC(C)C | inactive
15 | CC(=O)c1ccc(O)cc1 | inactive
16 | C=C(C)CNCC | inactive
17 | C=C(C)C(=O)OCC(C)C | inactive
18 | CCNc1ccccc1 | inactive
19 | O=C(O)/C=C/C(=O)O | inactive
20 | CC(=O)OCc1ccco1 | inactive
21 | O=C(O)c1cc2ccccc2cc1O | inactive
22 | CCNc1cccc(C)c1 | inactive
23 | COc1ccc(OC)cc1 | inactive
24 | N#Cc1ccccc1 | inactive

test system: not listed separately; assay: qHTS assay to identify small molecule agonists of the vitamin D receptor (VDR) signaling pathway - cell viability counter screen (AID 743224); conditions: VDR-bla HEK293T viability, CellTiter-Glo luminescence, 16 h; series mostly up to 62.6 µM; also: nearly all actives have a fitted effect of over 50% in size
In short: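 VDR-bla cells, 4 h after plating, exposed to compounds for 16 h at 37C; viability then read in the same wells as CellTiter-Glo luminescence after 30 min at room temperature, following the bla FRET read.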

Row | Compound | outcome
25 | CC(C)CC(=O)CC(C)CC(C)C (stereo unspecified) | inactive
26 | O=C(O)CCCCCCCCC(=O)O | inactive
27 | CN(C)c1ccc(O)c2c1C[C@H]1C[C@H]3[C@H](N(C)C)C(=O)C(C(N)=O)=C(O)[C@@]3(O)C(=O)C1=C2O | inactive
28 | NC(=S)NNC(N)=S | inactive
29 | c1ccc(Oc2ccccc2)cc1 | inactive
30 | CCCCCCCCCCN | inactive
31 | O=[N+]([O-])c1ccc2nc[nH]c2c1 | inactive
32 | C[Si]1(C)O[Si](C)(C)O[Si](C)(C)O[Si](C)(C)O1 | inactive
33 | CC(C)c1cccc(C(C)C)c1 | inactive
34 | O=C1c2ccccc2CCc2ccccc21 | inactive
35 | CC(C)=CCl | inactive
36 | C=CC[N+](C)(C)CC=C | inactive
37 | COc1ccc([N+](=O)[O-])cc1N | inactive
38 | O=C(O)c1ccc(C(=O)O)c(C(=O)O)c1 | inactive
39 | NCCCCCCN | inactive
40 | NCCNCCN | inactive
41 | CCCCCC(=O)O | inactive
42 | CC(C)(C)c1cc(Cc2cc(C(C)(C)C)c(O)c(C(C)(C)C)c2)cc(C(C)(C)C)c1O | inactive
43 | COC(=O)CCCC(=O)OC | inactive

Row | Compound | outcome
44 | CN(C)c1ccc(Cc2ccc(N(C)C)cc2)cc1 | inactive
45 | CC(C)OP(=O)(CP(=O)(OC(C)C)OC(C)C)OC(C)C | inactive
46 | COC(=O)c1cccnc1 | inactive
47 | CCOC(=O)n1ccn(C)c1=S | inactive
48 | Cc1ccc(S(=O)(=O)N=C=O)cc1 | inactive
49 | CC(CCl)OP(=O)(OC(C)CCl)OC(C)CCl (stereo unspecified) | inactive
50 | CC(C)CCCCCCCOC(=O)CCCCC(=O)OCCCCCCCC(C)C | inactive
51 | CC(=O)c1ccc(O)cc1 | inactive
52 | C=C(C)CNCC | inactive
53 | CCCCC(C=O)CC (stereo unspecified) | inactive
54 | C=C(C)C(=O)OCC(C)C | inactive
55 | CCNc1ccccc1 | inactive
56 | O=C(O)/C=C/C(=O)O | inactive
57 | CC(=O)OCc1ccco1 | inactive
58 | O=C(O)c1cc2ccccc2cc1O | inactive
59 | CCNc1cccc(C)c1 | inactive
60 | COc1ccc(OC)cc1 | inactive
61 | N#Cc1ccccc1 | inactive
